Screening data as filed in PubChem BioAssay.
hNpr1 antagonist: Natriuretic polypeptide receptor (hNpr1) antagonism - Primary qHTS | HEK293 hNpr1 GloSensor cGMP, ANP-stimulated luminescence | 1.6% of 76,000 active | Atrial natriuretic peptide receptor 1 (Homo sapiens), P16066 | AID 1347048, 2019 | Potency, µM (doses to about 46.3 µM), without a hit: at the top dose activity change, negative = inhibition, hits mostly inhibitors; calls by dose curve; note: nearly all actives have a fitted effect of over 60% in size
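Compound pre-incubated 30 min at room temperature on GloSensor-loaded HEK293 cells stably carrying hNpr1 and the pGS-40F cGMP biosensor. Stimulation uses hNppA at 0.1 nM final; luminescence is taken at baseline and 20 min post-agonist.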
Luciferase inh: Firefly luciferase inhibition profiling of diverse chemical library using quantitative high-throughput screening. Potency, µM (highest dose often 115 µM), usual class: inhibitors. purified P. pyralis luciferase, luminescence, biochemical. 2.5% of 76,000 active; note: nearly all actives have a fitted effect of over 65% in size
Target sequence (P08659 whole entry, looked up): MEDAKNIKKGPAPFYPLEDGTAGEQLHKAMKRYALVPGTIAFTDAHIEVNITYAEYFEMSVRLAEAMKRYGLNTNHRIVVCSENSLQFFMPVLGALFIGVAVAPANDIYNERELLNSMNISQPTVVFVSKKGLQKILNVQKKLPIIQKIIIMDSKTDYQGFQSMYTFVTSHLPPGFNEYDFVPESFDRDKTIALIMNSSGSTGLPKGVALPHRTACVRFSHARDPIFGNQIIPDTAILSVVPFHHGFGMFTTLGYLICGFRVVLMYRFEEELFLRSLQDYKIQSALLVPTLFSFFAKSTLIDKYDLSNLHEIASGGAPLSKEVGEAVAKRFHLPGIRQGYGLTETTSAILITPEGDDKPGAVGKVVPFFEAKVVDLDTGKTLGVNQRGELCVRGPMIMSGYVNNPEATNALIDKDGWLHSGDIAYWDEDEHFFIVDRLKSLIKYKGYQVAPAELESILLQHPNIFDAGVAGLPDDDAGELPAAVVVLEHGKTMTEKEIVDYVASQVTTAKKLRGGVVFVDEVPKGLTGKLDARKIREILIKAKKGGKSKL
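Luminescence read by CCD imaging after purified firefly luciferase (10nM final) was added to substrate buffer holding 10uM D-luciferin and 10uM ATP, pH 7.5, pre-dosed with compound.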
NIH3T3 tox: Cytotoxic Profiling in NIH 3T3 Cell Line of Diverse Libraries Using Quantitative High-Throughput Screening | Potency, µM (series often up to 96.7 µM), for inactives: at the highest dose activity change, negative = cytotoxicity, actives largely listed as inhibitors | NIH 3T3 viability, CellTiter-Glo ATP luminescence, 48-72 h | 4.3% of 94,000 active; note: nearly all actives have a fitted effect of over 55% in size
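ATP-dependent luminescence (CellTiter-Glo) served as the viability signal for NIH 3T3 cells treated with compound for 48 or 72 hr at 37 °C.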
HEK293 tox: Cytotoxic Profiling in HEK 293 Cell Line of Diverse Libraries Using Quantitative High-Throughput Screening; HEK 293 viability, ATP luminescence (CellTiter-Glo), 48-72 h; Potency, µM (top dose mostly 115 µM), for inactives: top-dose activity change, negative = cytotoxicity, most hits filed as inhibitors; 6.6% of 94,000 active; note: nearly all actives have a fitted effect of over 60% in size
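CellTiter-Glo luminescence (cellular ATP) was read after 48 or 72 hr of compound exposure at 37 degree Celsius. Cells were HEK 293 plated at 250 cells/well.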
GPT2 inhibitor: Primary qHTS assay for inhibitors of Glutamate pyruvate transaminase 2 (GPT2); Alanine aminotransferase 2 (Homo sapiens), Q8TD30; Recombinant GPT2, coupled pyruvate oxidase/HRP Amplex Red fluorescence; Potency, µM (top dose mostly 57.7 µM), without a hit: top-dose activity change, negative = inhibition, actives largely listed as inhibitors; 0.25% of 100,000 active; AID 1671188, 2021; note: nearly all actives have a fitted effect of over 60% in size
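Recombinant GPT2 (10ng/uL) with 250uM a-KG and 2mM L-alanine, 30 min at room temperature, in HEPES pH 7.5 buffer. Pyruvate detected by pyruvate oxidase/HRP/Amplex Red fluorescence after 30 min in the dark; AOA (50uM) as positive control.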
* hit, by the source's call; i = inactive; ? = inconclusive; . = no result shown; [ ] = remark or other dose. Shown are actives, neighbours in structure and some others; about 10% of the full set was active somewhere. Unless noted, calls come from the whole dose curve; as a rule, active = well fitted curve in the direction sought with a large enough effect; inconclusive = small, poorly fitted or top-dose-only effect, or another doubt; inactive = no such curve, though single readings can be large; an effect the other way counts as inactive or inconclusive. % is set by controls: 0 for no effect and ±100 for the full control effect; potency is the fitted concentration of half-maximal effect.

SMILES	hNpr1 antagonist	Luciferase inh	NIH3T3 tox	HEK293 tox	GPT2 inhibitor
Cc1ccc(-c2ccccc2CN2CCN(C(=O)c3ccc(F)cc3)CC2)cc1Cl	.	.	?	?	-12%
CN1c2cc(C(=O)Nc3cccc(OC(F)(F)F)c3)ccc2C(=O)N2CCCCC21 (configuration not stated)	?	?	?	18µM*	-23%
N#Cc1ccc(C(=O)N2CCC3(CC2)NC(=O)N(Cc2ccc(Cl)cc2)C3=O)cc1	?	i	16µM*	?	i
Cc1ccc(C2Cn3nnc(C(=O)N4CCN(C(=O)c5cccc(F)c5)CC4)c3CO2)cc1 (configuration not stated)	-20%	i	-22%	?	i
Cc1nn(-c2ccccc2)c2c1C(C)N(CC1CN(C(=O)c3ccc4c(c3)OCO4)C1)C2=O (configuration not stated)	.	.	20µM*	?	.
C#CCNC(=O)c1nc(-c2ccccc2)c2ccccn12	1%[70.6 µM]	i	?	?	i
COc1cccc(-c2ccc(C(=O)N3CCC(N[S+](=O)([O-])c4c(C)noc4C)CC3)cc2)c1	.	.	?	22µM*	-10%
COc1ccc(-n2c(=O)c(C(=O)N(C)C)nc3cccnc32)cc1	.	.	i	4%[172 µM]	i
O=C(NCCc1ccccc1F)c1ccc2nnc(-c3cccnc3)n2c1	.	.	-19%	-29%	?
N#Cc1ccc(S(=O)(=O)N2C[C@@H](Oc3ccccc3)C[C@H]2C(=O)N2CCOCC2)cc1	.	.	-1%	i	i
CN(c1ccccc1)c1cc(=O)c2ccnc(N3CCN(c4ccccn4)CC3)c2o1	-13%[70.6 µM]	i	?	35µM*	?
O=C(CN1C(=O)C(c2ccccc2)=NC12CCCC2)Nc1ccc(C(F)(F)F)cc1	?	i	?	45µM*	i
Cc1cc(Cl)ccc1S(=O)(=O)N1CCC(Oc2ccc(C(N)=O)cn2)CC1	?	i	?	25µM*	-8%
O=C(NCCCN1CCOCC1)c1ccc(-c2ccc(N3CCCCCC3)nc2)cc1	-12%	?	?	35µM*	-8%
COC(=O)c1ccc2nc(CO[C@H]3CN(Cc4ccc5c(c4)OCO5)C[C@H]3F)[nH]c2c1	-17%[70.6 µM]	i	?	?	-4%[88.5 µM]
Cc1ccc(-c2noc([C@@H]3C[C@@H](O)CN3C3CCN(C)CC3)n2)cc1F	5%[70.6 µM]	i	?	?	i
COc1ccc(CN2CC(Oc3ccccc3C(=O)NCc3ccccc3)C2)c(OC)c1	?	i	?	50µM*	0%
Cc1noc(-c2ccc(OC3CN(C(=O)c4cccc5[nH]ccc45)C3)cc2)n1	?	35µM*	?	?	-6%
O=C(Nc1ccc2c(c1)OCO2)C1CCc2sc(C(=O)N3CCCC3)cc2C1 (configuration not stated)	?	?	22µM*	32µM*	2%
CCc1ccccc1CN1CCCC12Cc1ccccc1CNC2=O (configuration not stated)	.	.	?	79µM*	-2%
CC(=O)Nc1cccc(-c2cnc3n[nH]c(-c4ccc(F)cc4C)c3n2)c1	-30%[70.6 µM]	i	25µM*	20µM*	i
COc1cccc(CN2Cc3nc(N(C)c4ccccc4)ccc3OCC2=O)c1	?	?	?	89µM*	-8%[88.5 µM]
Cn1c(CN2CCN(c3ccc(C#N)cn3)CC2)nnc1C1CC(N)C1 (configuration not stated)	3%	i	1%	1%	i
CCc1nc(NCCc2cc(OC)cc(OC)c2)c2cnn(C)c2n1	2%	i	?	?	2%
COc1ccc(C(=O)N2CCC(Cc3nc(C(C)C)no3)CC2)cc1	?	i	?	?	4%
SMILES	hNpr1 antagonist	Luciferase inh	NIH3T3 tox	HEK293 tox	GPT2 inhibitor
Cc1ccc(NC(=O)Nc2ccc(C)n(CC(=O)Nc3ccccc3)c2=O)cc1	0%	0.79µM*	i	8%	-18%
COc1cccc(-c2ccc(NC(=O)C3CCCN(Cc4cc(C(C)C)n[nH]4)C3)cc2)c1 (configuration not stated)	?	i	40µM*	22µM*	-4%
Cc1nc(CN2C[C@H](C(=O)Nc3ccccc3)C[C@@H]2c2ccc(F)cc2)cs1	0%[70.6 µM]	i	?	71µM*	-20%[88.5 µM]
c1ccc(CN2CCNc3cc(-c4ccoc4)ncc3C2)cc1	-12%[70.6 µM]	?	?	?	0%[88.5 µM]
COc1ccc([C@H]2C[C@@H](O)[C@@H](O)[C@@H]2NC(=O)c2cc3ccccc3s2)cc1	?	i	?	79µM*	1%[88.5 µM]
COc1cccc(-c2cn3cc(C(=O)NCc4ccc(F)cc4)nc3s2)c1	.	.	?	?	i
COc1ccccc1Nc1ncc2c(n1)CN(C(=O)c1cccc(C#N)c1)CCN2	?	i	-24%[138 µM]	79µM*	i
COCCNC(=O)C1CCCN1Cc1cccc(-c2cccc(OC)c2)c1 (configuration not stated)	.	.	?	?	1%
N#Cc1ccc(C(=O)Nc2ccc([C@H]3OCC(=O)N(C4CCOCC4)[C@@H]3CO)cc2)cc1	0%	i	1%	-4%	4%
c1ccc(CN2CCNc3cnc(-c4ccc(N5CCOCC5)cc4)cc3C2)cc1	28µM*	20µM*	?	50µM*	1%[88.5 µM]
Cc1ccc(-c2cccc(CN3CCCC3C(=O)NC(C)C)c2)cc1Cl (configuration not stated)	.	.	22µM*	22µM*	.
Cc1cc(C)c(CNC(=O)c2nc(-c3ccc(CN(C)C)cc3)cc3c2ccn3C(C)C)c(=O)[nH]1	-2%	i	14µM*	?	-27%
Cc1ccc(OCCC2CCN(C(=O)CCn3nc(C)cc3C)C2)cc1 (configuration not stated)	?	i	?	50µM*	i
COc1cccc(N2CCN(C(=O)c3ccc4c(c3)N(C)C3CCCCCN3C4=O)CC2)c1 (configuration not stated)	1%	i	-27%	50µM*	i
CN(c1ccccc1)c1cc(=O)c2ccnc(N3CCOCC3)c2o1	2%[70.6 µM]	i	28µM*	?	i
CCn1ncc(N2CCCC(CC(=O)NCc3ccccc3)C2)cc1=O (configuration not stated)	-1%	i	-15%	?	i
